# HDAC3 inhib – blocks human histone deacetylase 3 | O15379 | recombinant HDAC3, fluorogenic peptide/trypsin coupled, fluorescence | inhibition, % at 8.3 µM | 0.15% of 320,000 active | AID 2718; in the data active means inhibition above about 26%, passing the limit was not always enough
# Target sequence (O15379 whole entry, looked up): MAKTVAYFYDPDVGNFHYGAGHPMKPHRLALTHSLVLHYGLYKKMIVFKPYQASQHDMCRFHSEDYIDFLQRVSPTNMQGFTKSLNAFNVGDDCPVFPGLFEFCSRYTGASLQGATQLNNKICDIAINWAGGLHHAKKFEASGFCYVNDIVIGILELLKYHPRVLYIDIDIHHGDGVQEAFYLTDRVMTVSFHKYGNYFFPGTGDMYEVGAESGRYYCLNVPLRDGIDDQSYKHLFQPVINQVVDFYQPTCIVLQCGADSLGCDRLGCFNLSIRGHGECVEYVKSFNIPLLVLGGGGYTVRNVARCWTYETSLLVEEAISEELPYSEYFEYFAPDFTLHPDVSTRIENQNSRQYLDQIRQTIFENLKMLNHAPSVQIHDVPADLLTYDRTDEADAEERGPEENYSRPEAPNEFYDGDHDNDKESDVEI
# TMEM16A act – mouse TMEM16A channel activation, primary screen | Q8BHY3 | HEK293 TMEM16A/YFP-H148Q/I152L, iodide quench fluorescence; hits give low values | B-score at 10 µM | 0.3% of 340,000 active | AID 623877;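 active means fluorescence-ratio B-score plate-corrected deviation score at least 3 library SD below zero, with starting fluorescence score within 5 deviations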;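 further: channel opened by trigger with iodide after compound preincubation; score built on the fluorescence ratio of max minus min over baseline; more negative score means more quench and so TMEM16A activation or potentiation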
# PHOSPHO1 block – inhibitors of human PHOSPHO1 phosphatase; Q8TCT1; recombinant PHOSPHO1, absorbance phosphatase assay; inhibition, % at 13.3 µM; 1.1% of 290,000 active; AID 1565; in the data active means inhibition above about 60%
# CHT inh – human CHT choline transport inhibition | Q9GZV3 | CHT-expressing cells, membrane potential dye, choline response; hits give low values | B-score at 10 µM | 0.86% of 310,000 active;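 active means B-score over 3 SD under the library average, and starting fluorescence ratio not unusually high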;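 further: choline stimulus applied at its EC90 after an EC20 pre-addition; B-score computed on integrated fluorescence ratio after choline addition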
# ANO1 block – mouse TMEM16A channel inhibition, primary screen. Q8BHY3. HEK293 TMEM16A/YFP iodide influx fluorescence, ionomycin. normalized B-score (activity score, 25-100; higher = stronger inhibition) at 10 µM. 1.2% of 310,000 active;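 active means ratio plate-corrected score three or more library SD toward inhibition, starting fluorescence score within five deviations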;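 further: score derived from kinetic fluorescence span divided by baseline fluorescence per well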
# CHT PAM – allosterically activates the human high affinity choline transporter. AID 488977. 0.49% of 310,000 active. Q9GZV3. CHT-expressing cells, membrane potential dye, choline EC20; hits give high values; LV-AA mutant CHT in HEK293 cells. B-score at 10 µM;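 active means initial fluorescence not abnormally high and integrated response B-score, plate-corrected, over 3 SD above library mean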
# TMEM16A reconf – re-confirmation of mouse TMEM16A chloride channel inhibitors | shares compounds with ANO1 block | HEK293 TMEM16A/YFP-H148Q, iodide quench fluorescence; ionomycin added to raise cell calcium | inhibition, % at 10 µM | 39% of 2,300 active | AID 652189;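 active means mean duplicate percent inhibition, scaled so buffer wells are 0 and the reference blocker 100, over three buffer SD above buffer mean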
# TMEM16A Ca cntr – counter-screen for TMEM16A inhibitors: effect on calcium mobilization; calcium response (% of ionomycin), % at 10 µM; TMEM16A/YFP HEK293, Fluo4 calcium mobilization; 2% of 2,300 active; AID 652231; shares compounds with ANO1 block;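 active means duplicate-averaged calcium signal over 20% of the ionomycin maximum, relative to buffer baseline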;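 further: each well's signal is peak minus trough fluorescence divided by its pre-addition baseline; 0% = buffer wells and 100% = ionomycin wells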
# Parental YFP cnt – acts in parental YFP-HEK293 cells lacking TMEM16A, counter-screen. shares compounds with ANO1 block. iodide YFP quench, ionomycin. YFP ratio F(max-min)/F0 at 10 µM. 2,300 tested, under 10 active. AID 652233;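 active means yellow fluorescent protein signal ratio exceeding the buffer control mean by over 5 SD of those controls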;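 further: ratio is mean of duplicate wells from kinetic YFP trace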
# ClC-1 rat inh – selectivity of TMEM16A inhibitors: inhibition of rat ClC-1 chloride channel | shares compounds with ANO1 block | 2,300 tested, under 10 active | ratio percent, % at 10 µM | CHO ClC-1-YFP, iodide influx fluorescence quench; iodide control reads 0, buffer control 100;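 active means duplicate-mean ratio percent above the mean of iodide-only control wells, which defines zero, plus 5 of their SD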;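 further: higher percent means stronger block of ClC-1 iodide influx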
# Active calls of the source: *; i = inactive; · = no result shown. Sampled rows, rich in hits. Any-hit rate of the full collection: about 3.2%.
SMILES,HDAC3 inhib,TMEM16A act,PHOSPHO1 block,CHT inh,ANO1 block,CHT PAM,TMEM16A reconf,TMEM16A Ca cntr,Parental YFP cnt,ClC-1 rat inh
COc1cc(OC)c(C(=O)Nc2ncn[nH]2)cc1OC,5.6,i,·,i,100*,i,i,i,-1.26,-3.0
CC(Sc1nnc2c(n1)[nH]c1ccccc12)C(=O)NC1CCCCC1 (centres undefined),1.3,i,46.2,i,i,i,·,·,·,·
CN(C)c1nc2ncn(Cc3ccccc3)c2c(=O)[nH]1,2.4,i,35.8,i,i,i,·,·,·,·
CC1=C(C(=O)NC(C)c2ccccc2)C2(CCC(C)CC2)OC1=O (centres undefined),-0.7,i,37.0,i,i,i,·,·,·,·
CC1(C)CC(=O)C2=C(C1)NC(=O)CC2c1cccc(F)c1 (centres undefined),-0.4,i,15.3,i,i,i,·,·,·,·
CC(CNC(=S)Nc1cc(F)cc(F)c1)CSc1ccc(Cl)cc1 (centres undefined),11.2,i,24.7,i,25*,i,43.5%*,i,-1.02,-15.5
CC(C)(C)C(=O)Nc1ccccc1-c1nc2ccccc2[nH]c1=O,-2.5,i,8.5,i,i,i,·,·,·,·
c1ccc(Nc2nc(NCC3CCCO3)c3ccccc3n2)cc1 (centres undefined),3.1,i,20.5,i,100*,i,i,i,-1.1,-14.5
CC1=NN(C(=O)CSCc2ccccc2)C(O)(c2ccc(F)cc2)C1 (centres undefined),-0.5,i,25.6,i,i,i,·,·,·,·
O=c1[nH]c2ccccc2n1CCCSCCCn1c(=O)[nH]c2ccccc21,2.5,i,20.8,i,100*,i,38.5%*,i,-0.934,-7.5
COc1ccccc1-c1nnc(SCC(=O)Nc2nc(-c3ccccc3)cs2)n1C,6.6,i,15.6,i,100*,i,18.0%*,i,-0.795,3.0
Cc1cc(C(=O)CSc2nc(N)cc(=O)[nH]2)c(C)n1CC1CCCO1 (centres undefined),-3.9,i,·,·,·,·,·,·,·,·
COc1cc(/C=C2/CCC/C(=C\c3cc(O)c(OC)c(Cl)c3)C2=O)cc(Cl)c1O,2.8,i,-35.8,i,i,i,i,i,-0.782,-38.0
Cc1sc2ncn(CC(=O)OCC(=O)NC(C)(C)C)c(=O)c2c1C,-1.6,·,-25.8,i,i,i,i,i,-1.06,-5.0
Cc1c(Cc2ccc3c(c2)OCO3)sc(NC(=O)c2ccccc2)c1C(N)=O,6.7,i,-11.1,i,i,i,i,i,-1.07,-0.5
COC(=O)Nc1ccc(S(=O)(=O)N2CCC(Cc3ccccc3)CC2)cc1,-1.9,i,18.7,i,100*,i,i,i,-1.09,-7.0
COc1ccc(C(=O)Nc2cc(OC)nc(OC)n2)cc1,2.4,i,1.7,i,i,i,·,·,·,·
COc1ccc(N=Cc2c(O)ccc3ccccc23)cc1,3.5,i,32.8,i,i,i,i,i,-0.51,4.0
CCOC(=O)c1ccccc1NC(=O)c1cccs1,-19.5,i,-13.5,i,i,i,·,·,·,·

# Screens (PubChem BioAssay)
